# Laboratory results as given in ChEMBL document CHEMBL3988442, “University of Dundee, Small-Polar-MMV Screening Library” (2021).
# Columns and labels:
# [1] = biological target: T1, Aspartate--tRNA(Asp/Asn) ligase (Mycobacterium tuberculosis (strain ATCC 25618 / H37Rv)) (UniProt P9WFW3); assay: Assay for Asp RNA synthetase-1 from Mycobacterium tuberculosis; format: functional; set-up: scale not given: direction of the effect not stated beside the values; settings: 30 µM; note: in the data most compounds retested in dose-response had high values
# T1 sequence (whole entry): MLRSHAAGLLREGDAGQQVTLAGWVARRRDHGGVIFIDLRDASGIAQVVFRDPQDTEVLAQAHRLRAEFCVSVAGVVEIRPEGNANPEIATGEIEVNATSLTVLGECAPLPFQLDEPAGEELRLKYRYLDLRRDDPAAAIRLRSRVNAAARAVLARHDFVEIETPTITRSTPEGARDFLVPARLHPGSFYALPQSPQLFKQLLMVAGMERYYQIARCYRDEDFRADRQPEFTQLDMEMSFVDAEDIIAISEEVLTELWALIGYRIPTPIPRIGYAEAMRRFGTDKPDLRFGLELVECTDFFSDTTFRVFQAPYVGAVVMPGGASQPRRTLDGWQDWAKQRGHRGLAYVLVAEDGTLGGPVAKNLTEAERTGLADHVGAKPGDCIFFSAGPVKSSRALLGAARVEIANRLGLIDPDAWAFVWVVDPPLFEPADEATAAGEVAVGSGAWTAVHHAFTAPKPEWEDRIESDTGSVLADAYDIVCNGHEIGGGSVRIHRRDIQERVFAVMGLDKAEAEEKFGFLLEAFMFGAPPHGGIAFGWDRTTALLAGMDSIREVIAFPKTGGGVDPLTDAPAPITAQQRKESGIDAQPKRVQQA
# [2] = biological target: Shiga toxin 2 (Escherichia coli O157:H7) (UniProt P09385+P09386); assay: E. coli 0.157:H7 Shiga Toxin SOP - stx2 screening assay; format: functional; set-up: scale not given: direction of the effect not stated beside the values; settings: 30 µM
SMILES,Percent Effect [1] [%],Percent Effect [2] [%]
Cc1cccc2c1OCCC2NCc1c(C)nn(C)c1N(C)C (stereo not given),0.256,28.5
CC(C)N(C)C(=O)C1=NOC2(CCN(C(=O)c3ccccn3)C2)C1 (stereo not given),2.07,3
O=C(Cc1cccc(F)c1)N1CCCCC1c1ccn2ccnc2n1 (stereo not given),-2.63,-7.82
Cc1cc(C(=O)N2CCCCC2c2nc(C)cs2)[nH]n1 (stereo not given),-5.22,-15.7
Cc1cnn(CCNCc2nc(-c3ccccc3Cl)no2)c1,-2.88,-10.8
C[C@@H]1CN(C2(C(=O)N3CCOCC3)Cc3ccccc3C2)C[C@H](C)O1,0.585,-11.4
CN(C)c1ccc(CC(=O)N[C@@H]2CCNC[C@H]2O)cc1,3.77,1.28
O=C(NCC1CC1)[C@H]1C[C@H]2OCC[C@H]2N(CCc2ccccc2)C1,3.44,2.56
O=C([C@H]1CCCO1)N1CCc2ncnc(NC3CC3)c2CC1,2.52,-32
CC(C)(C)C(O)CN1CCN(C(=O)c2cccc3[nH]ncc23)CC1 (stereo not given),-5.46,-5.59
COCc1ccccc1CNc1nnc(C)c(C)c1C#N,7.84,29.7
COC(=O)c1ccc(N2CCN(CCC(=O)NC(N)=O)C(C)C2)cc1 (stereo not given),3.04,25.6
O=C(CCc1nccs1)N1CCCC(N2CCNC2=O)C1 (stereo not given),6.01,-8.24
COCCNC(=O)C(C)n1cc(Br)cn1 (stereo not given),9.87,-44.4
O=C(c1cccs1)N1CC[C@H](O)[C@@H]1Cc1ccccc1,0.296,-7.22
CC(C)CCN1CCN(Cc2nc(C3CC3)no2)CC1,0.0141,-32
O=C(Cc1ccccc1)N1CCC2(CC(=O)N(c3cccc(F)c3)C2)C1 (stereo not given),-1.85,10.2
Cc1cc(C)c(CNC(=O)C2CCCN(c3cnccn3)C2)c(=O)[nH]1 (stereo not given),-0.345,30.7
CCN(CC)CCNC(=O)c1ccn(COc2cc(C)cc(C)c2)n1,-3.4,-48.5
O=C(NCC1CC1)N1CCN(Cc2ccc3c(c2)OCCO3)CC1,0.365,16.2
Cc1ccccc1-c1cncc(C2CCN(C(C)C)CC2)n1,-1.25,-10.3
CC(C)(C)c1nnc(CN2CCCC(c3cc(C(N)=O)[nH]n3)C2)o1 (stereo not given),-0.781,19.9
CCc1noc(C)c1C(=O)N1CCCC1c1c(C)nn(C)c1OC (stereo not given),-3.25,5.57
Cc1cc(C[S+]([O-])CC(=O)NCc2cccs2)no1 (stereo not given),-0.395,9.34
c1cc2nccc(CC3CCCN(Cc4ncc[nH]4)CC3)c2cn1 (stereo not given),5.02,-54.1

SMILES,Percent Effect [1] [%],Percent Effect [2] [%]
O=C(C1CCCCC1)N1CCC2(CCCN2CC2CC2)CC1,2.39,-6.44
O=C(NCCOc1ccc2c(c1)OCO2)C1CC(=O)N(CC2CC2)C1 (stereo not given),4.55,24.2
COC1CCN(C(=O)Cc2csc(-c3ncccn3)n2)CC1,-5.19,12.8
CC(NC(=O)N(C)Cc1ccc(Cl)s1)c1ccccn1 (stereo not given),-2.02,-6.3
O=C(c1cc(COc2ccc3c(c2)OCO3)[nH]n1)N1CCOCC1,-0.0228,-36.8
CCc1nc(CC(=O)Nc2cnn(CC3CCCO3)c2)cs1 (stereo not given),1.86,-10.7
CNC(=O)N1C[C@H]2C[C@H](C(=O)Nc3ccccc3)[C@@H](C1)O2,2.94,6.82
Cc1ccc(OCCC(=O)N2CCN(c3cnccn3)CC2)cc1C,-0.856,-12.8
Cc1ncc(-c2ccnc(N3CCCCC3)n2)c(=O)[nH]1,-2.84,-19.6
COc1ccccc1CN1CCC2(CC1)CC(Oc1ccccn1)CO2 (stereo not given),1.6,-0.702
CCOc1nnc(CN2CCC(N(C)Cc3noc(C)n3)C2)s1 (stereo not given),5.37,24.4
Cc1cc(CN2CCc3nn(C)c(=O)cc3C2)on1,46.2,0.17
O=C(c1ccccn1)N1CCc2nc(-c3cnccn3)nc(O)c2C1,-1.53,-15.6
O=C(c1cnccn1)N1CCc2onc(CN3CCOCC3)c2C1,-0.84,-5.1
Cc1ccsc1CNc1cc(N2CCCC2CO)ncn1 (stereo not given),3.04,-22.2
CN1CCC/C1=N\S(=O)(=O)c1ccc(NC(=O)c2ccc(F)cc2)cc1,4.61,-109
O=C(c1cnc(C2CC2)s1)N1CCCCC1Cn1cccn1 (stereo not given),-8.43,-18.5
CN1CC(=O)N(c2cccc(F)c2)CC12CCN(Cc1cccnc1)C2 (stereo not given),2.03,-14.7
CC(=O)c1cccc(OCC(=O)NS(=O)(=O)c2ccc(C)s2)c1,-3.8,-7.24
Cc1ccc(-c2nnc(CN3CCOC(Cn4cccn4)C3)o2)cc1 (stereo not given),-0.257,-10.3
CC(C)c1n[nH]c(C2CN(C(=O)CCCn3cccn3)CCO2)n1 (stereo not given),-2.62,-10.6
NC(=O)C1CCN(c2nc3nccc(-c4ccccc4)c3c(=O)[nH]2)CC1,-4.72,-30.6
c1ccc(NCc2cn3c(n2)CN(Cc2cccnc2)CC3)nc1,-1.64,-39.5
O=C(C1CCC1)N1CCN(C(=O)c2cnccn2)[C@H]2CS(=O)(=O)C[C@H]21,-2.93,-12.2
O=C(Cc1ccsc1)N1C[C@@H]2CN(Cc3ccoc3)CCO[C@@H]2C1,-1.48,-6.92

SMILES,Percent Effect [1] [%],Percent Effect [2] [%]
Cc1nc(C)n(CC2CCCN(CCc3ccncc3)C2)n1 (stereo not given),0.891,-14.2
CCCC(=O)Nc1sc(C(=O)OCC)c(C)c1C#N,-1.82,7.46
COCCC(=O)N1CC2(CCN(Cc3cccc(Cl)c3)CC2)C1,-1.46,-17.6
Cc1ccoc1C(=O)N1C[C@H]2CCC[C@@]2(COCc2ccncc2)C1,6.22,-14.5
Cc1nc(Nc2ncccn2)cc(C2CCCN2CC(C)C)n1 (stereo not given),-0.75,13.5
Cc1cc(C(=O)N2Cc3ccccc3OC3(CCOCC3)C2)nc(N)n1,0.67,3.58
O=C1COC2(CCN(C(=O)c3ccco3)CC2)CN1Cc1cccnc1,-2.62,-14.9
COCC(c1cccc(C(F)(F)F)c1)N(C)C(=O)c1cc(C)no1 (stereo not given),-1.95,27.2
O=C1CC2(CCN(S(=O)(=O)C3CC3)C2)CN1c1cncnc1 (stereo not given),4.51,-33.9
CCc1nc(CN2CCN(C(=O)CCc3ccccc3)CC2)cs1,-4.18,-33.2
COc1cccc(N2CCN(CC(O)c3cc(C)ccc3C)CC2)c1 (stereo not given),9.16,-19.7
CCn1nccc1CNC(=O)C1CC1,11,-39.4
CC(C)OCCCNC(=O)c1ccc(-c2ccco2)[nH]c1=O,-5.99,19
O=C(NCc1ccco1)[C@H]1C[C@H]2OCC[C@H]2N(C(=O)c2ccncc2)C1,4.89,8.77
CC(C)NC(=O)C1CN(C(N)=O)Cc2ccnn2C1 (stereo not given),-3.46,-5.82
CCN1CCN(c2ccc(F)cc2C(C)NCc2noc(C)n2)CC1 (stereo not given),-3.26,-6.75
CN(Cc1nnc(C2CC2)o1)C1CCN(CCCc2cnn(C)c2)C1 (stereo not given),5.28,-45.6
COc1cc(CN2CCN(c3cccc(OC)c3)C(=O)C2)cc(OC)c1,-1.98,-8.17
CN(Cc1cc2c(cc1OC(F)F)OCO2)Cc1nccn1C,3.96,2.09
CC(C)=CCN1CCOC(Cn2nc(C)cc2C)C1 (stereo not given),-3.08,24.4
O=C(CCc1cscn1)N1CCCC1c1noc(C2CC2)n1 (stereo not given),-1.43,22.4
CO[C@H]1CCN(Cc2cccc(C)n2)[C@@H]2CN(Cc3cccnc3)C[C@H]12,-0.57,-14.4
Cc1[nH]c2ccccc2c1-c1ccnc(NCCN2CCOCC2)n1,7.28,-44.9
CC(C)NC(=O)N1CCc2ncc(CN3CCOCC3)n2CC1,3.1,0.463
Cc1cc(C)n(CC2CN(Cc3nc(-c4ccco4)no3)CCO2)n1 (stereo not given),1.64,-16.4
